Results published in PubChem BioAssay AID540359 (Broad Institute, 2011).
Potency and affinity values are given separately. Active and inactive are the calls of the source. Where a call stands in place of a potency, no number is given. No rule for the calls is given here.

Target: UDP-galactopyranose mutase (Mycobacterium tuberculosis (strain ATCC 25618 / H37Rv)) (UniProt P9WIQ1)
Assay: UDP galactopyranose mutase inhibitors, Mycobacterium tuberculosis, cherry pick dose confirmation (AID 540359)
Settings: purified UGM enzyme, plate reader activity; series mostly up to 50 µM

UDP-galactopyranose mutase (Mycobacterium tuberculosis (strain ATCC 25618 / H37Rv)), sequence (P9WIQ1 whole entry, looked up): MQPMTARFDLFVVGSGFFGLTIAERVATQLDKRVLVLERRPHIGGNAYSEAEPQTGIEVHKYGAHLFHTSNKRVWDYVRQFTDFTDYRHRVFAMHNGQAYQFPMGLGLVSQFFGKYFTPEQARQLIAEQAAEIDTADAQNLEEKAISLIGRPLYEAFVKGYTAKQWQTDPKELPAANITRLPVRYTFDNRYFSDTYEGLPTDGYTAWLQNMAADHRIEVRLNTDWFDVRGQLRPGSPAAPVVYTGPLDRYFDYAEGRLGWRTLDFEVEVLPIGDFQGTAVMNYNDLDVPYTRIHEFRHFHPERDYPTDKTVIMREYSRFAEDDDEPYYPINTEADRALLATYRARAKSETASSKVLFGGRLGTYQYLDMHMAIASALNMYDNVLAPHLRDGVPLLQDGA

Row | Compound | outcome
1 | O=C(Nc1ccccc1F)C(=Cc1sc(N2CCOCC2)nc1-c1ccccc1)C(=O)Nc1ccccc1F | inactive
2 | COc1cccc(/C=N/n2c(-c3ccco3)nc3ccccc3c2=O)c1OC | inactive
3 | CCOC(=O)CNc1ccc2c(c1)OCO2 | inactive
4 | CCN(C(=O)COC(=O)c1ccc(O)cc1O)c1c(N)n(Cc2ccccc2)c(=O)[nH]c1=O | inactive
5 | CCN(CC)S(=O)(=O)c1ccc2c(c1)c(=O)c(C(=O)NCc1ccco1)cn2C | inactive
6 | CCOC(=O)c1cnc2ccc(Cl)cc2c1NCCN(C)C | inactive
7 | COCCCn1c(=O)/c(=C\c2ccccc2OC(C)C)s/c1=C(/C#N)C(=O)Nc1ccc(C(=O)O)cc1 | inactive
8 | O=C(NC(=S)Nn1cnnc1)c1ccccc1Cl | inactive
9 | Cn1cccc1C(=O)NC(=O)COC(=O)CC12CC3CC(CC(Br)(C3)C1)C2 | inactive
10 | CCN(CC)C(=O)C1c2ccccc2Oc2ccccc21 | inactive
11 | CCc1cc(C(=O)c2ccc(C)cc2)c(NC(=O)CCl)s1 | inactive
